Screening data (PubChem BioAssay)
The list is not random: actives were taken first. Their share in the collection is about 2.4%.
POLI inh: qHTS for Inhibitors of Polymerase Iota. DNA polymerase iota (Homo sapiens), Q9UNA4. Pol iota fluorescent replication assay, 10 min. Potency, µM (series often up to 115 µM), inactives show top-dose activity, negative = inhibition, usual class: inhibitors. AID 588590, 2011. actives 1% (n = 390,000); further: potency means the concentration at half of the fitted maximal effect
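Fluorescent replication assay read twice, at 0 min and 10 min after adding 50 nM (final) substrate. Enzyme (10 nM) and compounds were first incubated 15 min at room temperature; enzyme-free buffer wells were negative controls.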
POLB inh: qHTS Assay for Inhibitors of DNA Polymerase Beta; P06746; Pol beta primer extension/strand displacement, fluorescence kinetic; Potency, µM (highest dose often 114 µM), without a hit: at the highest dose activity change, negative = inhibition, usual class: inhibitors; actives 1.3% (n = 340,000); AID 485314, 2010; further: potency means the concentration at half of the fitted maximal effect; on the % scale 0 is the no-effect control and ±100 the full control effect
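Pol beta (10 nM) was preincubated with compound for 15 min at room temperature. The reaction was then started with 50 nM substrate and read immediately and after a further 10 min at room temperature.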
FEN1 inhibitor: qHTS Assay for the Inhibitors of Human Flap endonuclease 1 (FEN1) | AID 588795, 2011 | P39748 | Potency, µM (series often up to 114 µM), without a hit: at the top dose activity change, negative = inhibition, most hits filed as inhibitors | actives 0.35% (n = 390,000) | Recombinant FEN1 flap cleavage, fluorescence, 15 min; further: potency means the concentration at half of the fitted maximal effect; on the % scale 0 is the no-effect control and ±100 the full control effect; nearly all actives have a fitted effect of over 65% in size
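Potency values derive from four-parameter Hill fits of normalized qHTS data. The reaction used 10 nM FEN1 preincubated 15 min at room temperature with compound, then 50 nM DNA substrate, read at 0 and 15 min.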
WRN helicase inh: qHTS for Inhibitors of WRN Helicase; Bifunctional 3'-5' exonuclease/ATP-dependent helicase WRN (Homo sapiens), Q14191; WRN helicase unwinding, fluorescent forked duplex, kinetic; actives 0.46% (n = 360,000); Potency, µM (series often up to 114 µM), for inactives: at the highest dose activity change, negative = inhibition, usual class: inhibitors; further: potency means the concentration at half of the fitted maximal effect; on the % scale 0 is the no-effect control and ±100 the full control effect; nearly all actives have a fitted effect of over 55% in size
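Kinetic fluorescence helicase assay: unwinding of a quenched forked DNA duplex (100 nM final) with 2 mM ATP final raises red fluorescence (525/598 nm). Compounds sat 15 min at room temperature with 20 nM WRN beforehand.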
Pol kappa inh-1: qHTS for Inhibitors of Polymerase Kappa | DNA polymerase kappa (Homo sapiens), Q9UBT6 | purified Pol kappa, fluorescent DNA synthesis assay, 10 min | Potency, µM (doses to about 107 µM), inactives show at the highest dose activity, negative = inhibition, hits mostly inhibitors | actives 0.53% (n = 400,000) | AID 588579, 2011; further: potency means the concentration at half of the fitted maximal effect; on the % scale 0 is the no-effect control and ±100 the full control effect
Target sequence (Q9UBT6 whole entry, looked up): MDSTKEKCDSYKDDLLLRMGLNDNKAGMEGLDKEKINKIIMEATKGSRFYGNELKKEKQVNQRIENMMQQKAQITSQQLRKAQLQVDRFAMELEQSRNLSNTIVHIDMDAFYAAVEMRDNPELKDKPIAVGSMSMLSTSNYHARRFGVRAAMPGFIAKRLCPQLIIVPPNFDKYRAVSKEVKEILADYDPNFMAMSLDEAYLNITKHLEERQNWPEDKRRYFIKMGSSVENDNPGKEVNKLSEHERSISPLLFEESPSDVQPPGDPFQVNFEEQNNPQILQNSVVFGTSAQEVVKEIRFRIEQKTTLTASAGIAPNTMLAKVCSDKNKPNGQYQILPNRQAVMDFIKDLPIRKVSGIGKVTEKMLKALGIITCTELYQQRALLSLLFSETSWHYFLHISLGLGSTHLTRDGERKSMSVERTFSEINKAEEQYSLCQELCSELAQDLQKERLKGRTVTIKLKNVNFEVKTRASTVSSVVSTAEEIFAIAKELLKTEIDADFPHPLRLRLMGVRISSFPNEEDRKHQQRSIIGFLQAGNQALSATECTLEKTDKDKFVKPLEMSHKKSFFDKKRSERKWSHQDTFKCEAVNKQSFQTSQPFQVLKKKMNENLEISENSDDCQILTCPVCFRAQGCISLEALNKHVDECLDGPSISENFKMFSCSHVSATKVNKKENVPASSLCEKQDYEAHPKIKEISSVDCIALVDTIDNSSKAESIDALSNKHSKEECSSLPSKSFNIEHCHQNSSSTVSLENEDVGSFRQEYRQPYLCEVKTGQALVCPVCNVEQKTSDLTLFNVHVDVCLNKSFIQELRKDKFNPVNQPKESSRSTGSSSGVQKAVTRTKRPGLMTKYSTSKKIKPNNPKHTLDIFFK
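Kinetic fluorescence readout at 0 and 10 min followed reaction start with substrate at 50 nM final. Beforehand, enzyme (10 nM Pol kappa) stood 15 min with compound at room temperature; buffer-only wells were negative controls.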
Pol eta inh-1: qHTS for Inhibitors of Polymerase Eta; DNA polymerase eta (Homo sapiens), Q9Y253; recombinant Pol eta, fluorescent DNA replication assay; actives 1.2% (n = 390,000); Potency, µM (highest dose often 114 µM), without a hit: at the top dose activity change, negative = inhibition, actives largely listed as inhibitors; further: potency means the concentration at half of the fitted maximal effect; on the % scale 0 is the no-effect control and ±100 the full control effect
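Pol eta (10 nM) was preincubated with compounds for 15 min at room temperature, after which fluorescent replication substrate (50 nM final) was added to start the reaction. Fluorescence was read kinetically at 0 and 10 min.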
GALK inh confirm: Confirmation Assay for Inhibitors of Human Galactokinase (GALK); AID 2015, 2009; shares compounds with Pol eta inh-1; Potency, µM (series often up to 115 µM), for inactives: at the top dose activity, negative = inhibition, actives largely listed as inhibitors; actives 70% (n = 150); purified GALK, Kinase-Glo ATP depletion luminescence
Redox cycling: Confirmatory Assay for Inhibitors of Human Galactokinase (GALK): Phenol-HRP redox assay counterscreen; shares compounds with Pol eta inh-1; Phenol red-HRP H2O2 redox cycling, absorbance 600 nm; Potency, µM (titrated, usually from 115 µM), without a hit: top-dose activity change, negative = H2O2 signal, most hits filed as inhibitors; actives 40% (n = 150); AID 2035, 2009
HEK293 viability: Secondary Assay for Inhibitors of Human Galactokinase (GALK): HEK-293 Cell Viability Assay. shares compounds with Pol eta inh-1. HEK-293 viability, ATP luminescence (CellTiter-Glo), 24/48 h. Potency, µM (highest dose often 46.1 µM), for inactives: top-dose activity change, negative = cytotoxicity, most hits filed as inhibitors. actives 10% (n = 170); further: potency means the concentration at half of the fitted maximal effect; on the % scale 0 is the no-effect control and ±100 the full control effect
Pol kappa inh-2: qHTS for Inhibitors of Polymerase Kappa: Confirmatory Assay for Cherry-picked Compounds; shares compounds with Pol eta inh-1; purified Pol-kappa, fluorescent strand-displacement substrate; Potency, µM, hits mostly inhibitors; actives 76% (n = 920); further: potency means the concentration at half of the fitted maximal effect
Pol eta inh-2: qHTS for Inhibitors of Polymerase Eta: Confirmatory Assay for Cherry-picked Compounds. shares compounds with Pol eta inh-1. Pol eta primer extension, TAMRA/BHQ fluorescence, 10 min. Potency, µM, most hits filed as inhibitors. actives 64% (n = 2,600); further: potency means the concentration at half of the fitted maximal effect
An asterisk follows results filed as active; u = inconclusive; x = not tested or not shown; [ ] = remark or other dose. The call rests on the fitted dose curve; in most records, active means well fitted curve in the direction sought with a large enough effect; inconclusive means small, poorly fitted or top-dose-only effect, or another doubt; inactive means no such curve, though single readings can be large; an effect the other way counts as inactive or inconclusive.

SMILES	POLI inh	POLB inh	FEN1 inhibitor	WRN helicase inh	Pol kappa inh-1	Pol eta inh-1	Pol eta inh-2	others
Cc1ccccc1C(=O)n1nc(-c2ccco2)nc1NCc1ccc(Cl)cc1	29.4%	29.5%	0.9%	x	18.0%	-19.7%	x
CN1C(=O)C(=C2CCCCCC2)SC1=S	-7.2%	-11.2%	4.4%	5.9%	3.8%	-6.9%	x
CC(CCO)Nc1nc2c(c(=O)n(C)c(=O)n2C)n1Cc1ccc(Br)cc1 (stereo not drawn)	30.0%	8.1%	-3.8%	x	-22.6%	-7.1%	x
CSCC[C@H](NC(=O)c1ccc(Br)o1)c1nnc2ccccn12	38.7%	38.6%	-13.9%	2.5%	12.4%	3.0%	x
COc1ccc(OC)c(CNS(=O)(=O)c2cc(-c3onc(C)c3C)ccc2C)c1	u	17.7%	-1.1%	x	-24.0%	0.9%	x
CC[C@]1(O)C[C@H]2CN(CCc3c([nH]c4ccccc34)[C@@](C(=O)OC)(c3cc4c(cc3OC)N(C=O)[C@H]3[C@@](O)(C(=O)OC)[C@H](OC(C)=O)[C@]5(CC)C=CCN6CC[C@]43[C@@H]65)C2)C1	-2.9%	x	-7.2%	x	-7.8%[60.1 µM]	x	x
Cc1ccc(C(=O)NC2(O)C(=O)c3ccccc3C2=O)cc1C	2µM*	11.6%	-14.9%	-5.2%[11.6 µM]	-9.2%	44.7µM*	u	GALK inh confirm=26.6µM*;Redox cycling=11.9µM*;HEK293 viability=3.1%
CCc1ccc(NC(=O)c2ccc(Cn3nc(N4CCN(c5ccccc5)CC4)ccc3=O)o2)cc1	u	u	-13.0%	x	-26.8%	20µM*	u	Pol kappa inh-2=u
Cc1ccc(S(=O)(=O)NCCCCCC(=O)NC(C)(C)CO)cc1	11.9%	8.2%	-2.0%	-2.7%	-1.9%	-0.9%	x
O=C1CC(c2ccccc2)CC2=C1C1(CCCCC1)N=C(Nc1nc3ccccc3o1)N2 (stereo not drawn)	x	x	x	x	x	x	x	HEK293 viability=-3.0%
C/C(=N\Nc1ccc(C(=O)O)cc1)c1ccc(Br)cc1	39.8µM*	20µM*	1.8%	-13.6%	u	12.6µM*	26.9*
CN(C)c1ccc(/C=C2\C=Cc3ccccc32)cc1[N+](=O)[O-]	10.9%	x	-15.4%	x	-19.5%	x	x
Nc1sc2c(c1C(=O)c1ccc(Cl)cc1)CCCC2	x	x	x	x	4.2%[60.1 µM]	x	x
CC1(C)CC(=O)C2=C(C1)c1c(ccc3ccccc13)NC2c1cc([N+](=O)[O-])cc([N+](=O)[O-])c1O (stereo not drawn)	u	44.7µM*	u	u	-35.7%	28.2µM*	u	Pol kappa inh-2=47.4*
COc1cccc(CNC(=O)CN2C(=O)N(c3cc(C)ccc3C)S(=O)(=O)c3ccccc32)c1OC	14.1%	-11.0%	15.7%	x	-4.7%[60.1 µM]	-20.8%	x
Nc1c(Br)cc(/C=C2\C=Cc3ccccc32)cc1Br	33.5%	x	-9.7%	x	-10.5%	x	x
O=C(COC(=O)COc1ccccc1)Nc1ncc([N+](=O)[O-])s1	u	x	u	u	u	10µM*	30.1*	Pol kappa inh-2=11.9*
Cc1cc(N(C)C)ccc1[N+](=O)[O-]	-13.6%	15.3%	0.0%	3.7%	0.6%	-16.5%	x
O=C(/C=C/c1ccc(-c2ccccc2[N+](=O)[O-])o1)c1ccco1	u	u	-14.2%	u	u	39.8µM*	75.7*
O=C(O)c1ccc(CSc2nc3ccc(N4C(=O)C5C6C=CC(C6)C5C4=O)cc3s2)cc1 (stereo not drawn)	u	1.6%	-5.2%	4.3%[11.6 µM]	-11.8%	28.2µM*	u
Cc1nnc(NS(=O)(=O)c2ccc(N)cc2)s1	-3.9%	-13.3%	-12.0%	x	-5.1%	-15.2%	x
COc1ccccc1CCNC(=O)c1ccc2c(c1)c(C)c(C)n2C	27.6%	-1.8%	-6.0%	x	-8.6%	-13.4%	x
CCNc1nc(NCC)n2c(SCC(=O)Nc3ccc(OC(F)F)cc3)nnc2n1	u	x	1.7%	-15.3%[11.6 µM]	-12.2%	u	u
COc1cc(NC(=O)c2c(-c3ccc(C)cc3)nnc3ccccc23)cc(OC)c1OC	u	5.7%	-1.4%	x	-2.7%	-8.9%	x
O=C(NCC1CCCO1)c1cc(-c2ccco2)nc2ccccc12 (stereo not drawn)	u	44.7µM*	-3.8%	-28.2%	u	15.8µM*	84.9*
SMILES	POLI inh	POLB inh	FEN1 inhibitor	WRN helicase inh	Pol kappa inh-1	Pol eta inh-1	Pol eta inh-2	others
O=C(O)/C=C/c1ccc(S(=O)(=O)Nc2ccc(OCc3ccccc3)cc2)cc1	-14.4%	u	6.8%	-9.5%	-7.1%	-9.6%	x
C#CCOCCOCCOCCNc1nc(N2CCN(C(=O)CCCCCCCCCCNC(=O)[C@H](CCCCN)n3cc(CCCC(=O)O)nn3)CC2)nc(N2CCN(C(=O)CCCCCCCCCCNC(=O)[C@H](CCCN=C(N)N)n3cc(C[C@@H](C)CC)nn3)CC2)n1	-6.1%	x	u	u	11.7%	u	x
CC(=O)N[C@H]1CSSC[C@@H](C(=O)N2CCC[C@H]2C(=O)N2CCC[C@H]2C(=O)N[C@@H](CCCCN)C(=O)N[C@@H](CC(=O)O)C(N)=O)NC(=O)CNC(=O)[C@H](Cc2c[nH]c3ccccc23)NC(=O)[C@H](CCCNC(=N)N)NC(=O)[C@@H](Cc2ccc3ccccc3c2)NC(=O)[C@H](Cc2cnc[nH]2)NC(=O)[C@H](CCC(=O)O)NC1=O	x	x	x	x	14.8%[60.1 µM]	x	x
Cc1ccc(O)c(NC(=O)c2ccccc2-c2ccccc2C(=O)O)c1	7.9%	-1.3%	-1.0%	u	-4.7%	-7.1%	x
CC1C/C(=C/c2ccncc2)C(=O)/C(=C/c2ccncc2)C1 (stereo not drawn)	u	2.9%	-22.6%	u	3.4%	31.6µM*	75.7*
COC(=O)Cc1cc(C)cc2c(=O)cc(-c3ccoc3)oc12	u	x	3.2%	u	-41.5%	50.1µM*	u
